High-throughput results deposited in PubChem BioAssay by Sanford-Burnham Center for Chemical Genomics.
Only some compounds are listed: those with a hit (about 1.5% of all), similar ones and a draw of the others.
NPR2 activator: GC-B (human) receptor activation | P20594 | HEK293-GC-B cells, CNP EC30, cGMP TR-FRET; 0% at EC30 CNP, 100% saturating CNP | 0.11% of 370,000 active | AID 1920062 | activation, % at 10 µM;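 active = activation at 10 µM reaching about 35% in either raw or pattern-adjusted values, limit read from the data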
NadD block: blocks S. aureus nicotinate mononucleotide adenylyltransferase; purified NadD enzyme, colorimetric absorbance read-out; inhibition, % at 20 µM; 0.78% of 360,000 active; AID 602399; in the data active = inhibition above about 26%
GC-A act: GC-A (human) enzyme activation | P16066 | HEK293 GC-A cells, cGMP TR-FRET, EC30 ANP; 0% at EC30 ANP, 100% saturating ANP | activation, % at 10 µM | 0.14% of 370,000 active | AID 1671463; in the data active = activation above about 40%
Neddylation inh: cullin neddylation inhibition; P61081+Q13564; TR-FRET cullin neddylation, biochemical; inhibition, % at 25 µM; 0.58% of 360,000 active; AID 651699; in the data active = inhibition above about 36%
Neddyl inh conf: cullin neddylation inhibition, confirmation; shares compounds with Neddylation inh; TR-FRET cullin neddylation biochemical assay; calls only at 25 µM; 13% of 1,800 active; in the data active = inhibition above about 40%;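 note: neddylation substrate is the cullin 1 ring ligase complex with SKP2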
* hit, by the source's call; i = inactive; · = not tested or not shown; + = active, no number.

SMILES | NPR2 activator | NadD block | GC-A act | Neddylation inh | Neddyl inh conf
c1nc(NCC2CCCCO2)c2cc(-c3ccc4c(c3)OCO4)ccc2n1 (configuration not stated) | 1 | · | 4 | · | ·
CCN(CC)CCNC(=O)c1ccc(NC(=O)c2cc(-c3ccco3)nc3ccccc23)cc1 | 3 | 4 | 0 | 53* | i
CC(=O)Nc1cc(-c2cccc(CO)c2)cn2c(-c3ccc(C(C)=O)cc3)cnc12 | 28 | -8 | 0 | 45* | i
O=C(Cn1cnc2ccccc2c1=O)N1CCCCC1 | -2 | · | -4 | · | ·
COc1cc(C(=O)NN=Cc2ccc(N(C)C)cc2)cc(OC)c1OC | -11 | -2 | -6 | 45* | +
O=C(CSc1ncnc2c1oc1ccccc12)Nc1ccccc1F | 16 | -1 | 63* | i | ·
N#Cc1nc(-c2ccco2)oc1NCCc1ccccc1 | -4 | 1 | 6 | 36 | ·
Cc1cccc(NC(=O)C2CCCN2S(=O)(=O)c2cccnc2)c1C (configuration not stated) | 5 | · | 3 | · | ·
O=C(NCc1ccccc1)[C@H]1CCCN1C(=O)[C@H]1CCCN1C(=O)c1ccc(F)cc1F | -2 | · | -2 | · | ·
CCOC(=O)C1=C(C)NC(C)=C(C(=O)OCC)C1C(=O)OCC(=O)NCCc1ccc(S(N)(=O)=O)cc1 | -15 | -5 | -6 | 42* | i
CC(C)(C)c1ccc(S(=O)(=O)N2CCCC(C(=O)N3CCN(Cc4ccccc4)CC3)C2)cc1 (configuration not stated) | -3 | · | -2 | · | ·
Cc1ccc(C2c3[nH]c4ccccc4c3C[C@H]3C(=O)N(c4ccccc4C(=O)N4CCC(C(=O)O)CC4)C(=O)N23)cc1 (some centres not stated) | 23 | 11 | 12 | 7 | ·
O=C(NCCc1c[nH]c2ccccc12)OCc1cn(Cc2ccc(F)cc2F)nn1 | 2 | · | 0 | · | ·
Cc1c(OC(C)C(=O)NCC2CCC(C(=O)O)CC2)ccc2c3c(c(=O)oc12)CCCC3 (configuration not stated) | 4 | 2 | 1 | 55* | i
O=C(CN1c2cccc3cccc(c23)S1(=O)=O)NCc1ccc(F)cc1 | 2 | -2 | 0 | 46* | +
Cc1c(C)c2ccc(OC(C)C(=O)NCCN3CCOCC3)c(C)c2oc1=O (configuration not stated) | 5 | -1 | 4 | 52* | i
N#C/C(=C/c1ccco1)C(N)=S | 2 | 3 | 2 | 64* | i
CC(C)[C@@H]1CC[C@@H](C)C[C@H]1OC[B-](F)(F)F | 7 | · | 0 | · | ·
Cc1ccc(C(=O)C2CCN(CC(=O)N3CCCC3)CC2)cc1 | 3 | · | 1 | · | ·
C#CCNC(=O)C[C@H]1C(=O)N(CCc2ccc(Cl)cc2)C2=CCCC[C@@]21C(=O)OCC | 0 | · | 1 | · | ·
CC1C(O)=C(c2nc3ccccc3[nH]2)C(=N)N1c1ccccc1 (configuration not stated) | -2 | -4 | 6 | 46* | i
CCC(NC(=O)Cc1cccs1)c1ccccc1 (configuration not stated) | 68* | 2 | 1 | -8 | ·
Cc1cc2[nH]c3ccccc3c2c(C)n1 | -5 | 1 | 13 | 40* | i
Cc1nc2ccc(S(=O)(=O)NCC(=O)NCc3cccs3)cc2s1 | 0 | · | 1 | · | ·
Cc1[nH]c2ccc(C(=O)OC(C)C(=O)N(C)c3ccccc3)cc2c1C (configuration not stated) | · | -3 | · | 41* | i
SMILES | NPR2 activator | NadD block | GC-A act | Neddylation inh | Neddyl inh conf
CCOC(=O)c1cc2c(=O)n3ccccc3nc2n(C(C)C)c1=NC(=O)c1c(-c2ccccc2Cl)noc1C | 7 | 8 | 9 | · | ·
C=Cc1ncc(OC)c2c1[nH]c1ccccc12 | · | -1 | · | 58* | ·
Cc1c(C)c2ccc(OC(C)C(=O)N3C[C@H]4C[C@@H](C3)c3cccc(=O)n3C4)c(C)c2oc1=O (some centres not stated) | -5 | 1 | -4 | 44* | i
CCC(=O)OC1(C)C(=O)C=C2C=C(c3ccsc3)OC=C2C1=O (configuration not stated) | · | 21 | · | -19 | ·
COc1ncccc1-c1nnn(-c2ccc(Cl)nc2)n1 | -8 | -1 | -6 | 31* | i
O=C(Nc1ccc2c(c1)OCO2)NC1CCN(S(=O)(=O)c2ccc(F)cc2)CC1 | 0 | · | -1 | · | ·
C#CCN(C[C@@H]1[C@@H](OC(=O)Nc2cccs2)[C@@H](OC(=O)Nc2cccs2)C[C@H](C(=O)OC)[C@@H]1C(=O)OC)S(=O)(=O)c1ccc(C)cc1 | 5 | · | 2 | · | ·
CCc1c(C)c2ccc(OC(C)C(=O)NC(Cc3c[nH]c4ccc(O)cc34)C(=O)O)c(C)c2oc1=O (configuration not stated) | -12 | 0 | 4 | 46* | +
COc1ccc2cc3cc(C(=O)N4CCN(C5CCCCC5)CC4)oc3nc2c1 | · | 5 | · | · | ·
O=c1c(-c2cccnc2)nc2ccccc2n1C(c1ccccn1)c1nc2ccccc2[nH]1 (configuration not stated) | 4 | · | -9 | 47* | i
Cc1cc(NS(=O)(=O)c2ccc(NS(=O)(=O)c3ccc(Br)cc3)cc2)no1 | 2 | -11 | -4 | 57* | +
CCCCCNC(=O)C(C1CC1)n1c(=O)c(-c2ccccc2)nc2ccccc21 (configuration not stated) | -6 | · | -7 | 45* | ·
O=C(Nc1ccc2c(c1)OCO2)OC1CCC12CCCCC2 (configuration not stated) | -2 | · | 2 | · | ·
CCOC(=O)CN1CCc2c(C)nc3c(-c4ccc(OC)c(OC)c4)cnn3c21 | -1 | 4 | 9 | 33 | ·
CC1(C)Cc2c(sc3nc(-c4cccs4)n(N)c(=O)c23)CO1 | -1 | -3 | 2 | 44* | i
CN(C)/C=N/c1c(C(=O)NCc2ccccc2)nnn1Cc1ccccc1 | -2 | -5 | 0 | -11 | ·
Cc1nc2ccc(NC(=O)c3cc([N+](=O)[O-])cc([N+](=O)[O-])c3Cl)cc2s1 | 21 | 34* | 80* | -22 | ·
O=C(OC12CCCN(C1)/C(=C/c1ccc(Cl)cc1)C2)c1ccno1 (configuration not stated) | -7 | · | -1 | · | ·
COC(=O)c1ccc(Cn2cnc3c(sc4nc(N5CCOCC5)c5c(c43)CCCC5)c2=O)o1 | 49* | 6 | 41* | -280 | ·
O=C(/C=C/c1ccco1)Nc1ccc(C(=O)N2CCOCC2)cc1 | 4 | 0 | 4 | -10 | ·
COc1cc(-c2nnc(SCC(=O)NN=Cc3c[nH]c4ccccc34)n2-c2ccccc2)cc(OC)c1OC | -14 | · | -8 | · | ·
C#CCNC(=O)C[C@@H]1C(=O)N(Cc2ccc(OC)cc2)/C2=C/CCCCC[C@@]21C(=O)OCC | 3 | · | -5 | · | ·
COP1(=O)CCOCC[C@H](CC(C)C)NC(=O)[C@H](CC(C)C)N1 (some centres not stated) | -7 | · | 0 | · | ·
NC(=O)COC(=O)c1ccccc1Nc1ccc(SC(F)F)cc1 | 2 | -3 | 26 | 41* | i
O=C(NCc1ccccc1Cl)c1cnn2cccnc12 | 2 | -6 | 2 | 39* | i
COc1ccc2c(c1)CO[C@H]([C@H](O)CO)[C@H]2/C=C/c1ccccc1 | -4 | · | 6 | · | ·
CCOC(=O)c1cc2c(=O)n3ccccc3nc2n(C(C)C)c1=NC(=O)c1ccncc1 | 3 | 2 | 6 | 67* | +
